# Data reported in PubChem BioAssay (NCI).
# Values joined by “and” are separate entries in the source; they are usually repeats but may differ in a detail not shown here. Identical values can stand only once. About 79,000 compounds went through this panel and 15% of them were active in at least one assay; those are over-represented in the sample as a whole. A number with no mark means an inactive call. Active and inactive are the calls of the source. Cut-off read from the data, not from the text of the source: active = growth inhibition above about 70%; inactive = the rest.
# Key:
# [1] = NCI Yeast Anticancer Drug Screen. Data for the rad50 strain (AID 155);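 note: 0% = growth of vehicle-only cultures of the same strain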; details: S. cerevisiae rad50 strain growth inhibition; at 50.0 µM; hits give high values
# How it was run: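 Yeast carrying a defined DNA repair defect were exposed to test compounds, and growth was compared with vehicle-treated controls to give percent inhibition.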
# [2] = NCI Yeast Anticancer Drug Screen. Data for the mec2-1 strain (AID 157); details: S. cerevisiae mec2-1 strain, at 50.0 µM, hits give high values
# How it was run: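 Strain: mec2-1 (DNA repair/cell cycle alteration). Compound exposure, then growth measured; inhibition expressed relative to vehicle.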
# [3] = NCI Yeast Anticancer Drug Screen. Data for the sgs1 mgt1 strain (AID 161);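 note: 0% = growth of cultures given vehicle only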; details: S. cerevisiae sgs1 mgt1 strain, at 50.0 µM, hits give high values
# How it was run: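 Inhibition of yeast growth, normalised to vehicle-treated controls, is reported for a strain bearing genetic alterations in DNA damage repair.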
# [4] = NCI Yeast Anticancer Drug Screen. Data for the cln2 rad14 strain (AID 165);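 note: 0% = growth equal to vehicle treated cultures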; details: S. cerevisiae cln2 rad14 strain, at 50.0 µM, hits give high values
# How it was run: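 Compounds are applied to the cln2 rad14 yeast strain, and growth is then compared with that of vehicle-treated cultures to give inhibition.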
# [5] = NCI Yeast Anticancer Drug Screen. Data for the bub3 strain (AID 167); details: S. cerevisiae bub3 mutant strain, at 50.0 µM, hits give high values
# How it was run: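 Compounds were applied to a genetically altered yeast strain carrying a cell-cycle control defect. Growth inhibition was scored against vehicle-treated controls.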
# [6] = NCI Yeast Anticancer Drug Screen. Data for the mlh1 rad18 strain (AID 175); details: S. cerevisiae mlh1 rad18 strain growth inhibition; at 50.0 µM; hits give high values
# How it was run: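 Read-out is yeast growth inhibition, calculated against vehicle-only controls. The compound was applied to a strain engineered with DNA damage repair alterations.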
SMILES,growth inhibition [1],growth inhibition [2],growth inhibition [3],growth inhibition [4],growth inhibition [5],growth inhibition [6]
Fc1ccc(C(Cl)(Cl)Cl)cc1,-8.9%,-33.5%,2.75%,-17.2%,-17.1%,6.2%
c1ccc(C2=NC(c3ccccc3)N3CC23c2ccccc2)cc1 (configuration not stated),12.8%,15.2%,5.05%,-7.6%,15.2%,24.4%
C[N+](CCCl)(CCCl)Cc1cc([N+](=O)[O-])cc([N+](=O)[O-])c1,-6.05%,-3.05%,8.9%,-8.6%,-1.25%,5.95%
O=C(CF)[O][Sb]([O]C(=O)CF)([c]1ccccc1)([c]1ccccc1)[c]1ccccc1,9.8%,19.9%,23.8%,-18.6%,16.2%,33.8%
C/C=C(\C)C(=O)N[C@@H](c1ccccc1)[C@@H](O)C(=O)OC1C[C@@]2(O)[C@@H](OC(=O)c3ccccc3)[C@@H]3[C@]4(OC(C)=O)CO[C@@H]4C[C@H](O)[C@@]3(C)C(=O)[C@H](OC(C)=O)C(=C1C)C2(C)C (some centres not stated),34.1%,13.6%,13.8%,16.9%,21.4%,29.9%
CC(O)CN(CCN(CC(C)O)CC(C)O)CC(C)O.O=[N+]([O-])O.[Cu+2] (configuration not stated),6.05%,-54%,-27.2%,-35.6%,-29.6%,5.15%
O=C(O)c1cc(Cc2ccc(O)c(C(=O)O)c2)ccc1O,-24.2% and -8.25%,3.15% and -18.5%,-18.3% and 8.2%,-0.5% and -39.9%,-13.4% and 33.9%,-23.9% and -10.8%
O=C(O)c1ccccc1S,7.1% and 0.05%,-7.6% and -15.2%,9.95% and -8.35%,18.9% and -22.2%,-1.75% and 5.25%,2.75% and 11.5%
CCCC[As](CCCC)SC1OC(COC(C)=O)C(OC(C)=O)C(OC(C)=O)C1OC(C)=O (configuration not stated),98.6% (active),98.7% (active),98.8% (active),96.9% (active),98.5% (active),98.1% (active)
CN1C2CCCC1CC(=O)C2,-10.3%,-3.55%,-19.4%,-22.4%,-3.55%,-10.8%
CC(C)CCC(=O)O[C@H]1CC[C@@]2(C)C(=CC[C@@H]3[C@@H]2CC[C@]2(C)C(=O)CC[C@@H]32)C1,26.2%,8.4%,11.4%,17.1%,1.95%,23.3%
CC1CCC(OC(=O)CCl)CC1 (configuration not stated),18.1%,19.4%,13.3%,7.45%,8.95%,-8.75%
CC(=O)CC(C)=O.CC(=O)CC(C)=O.[Mn],17.1%,1.05%,1.75%,-42.2%,-3.3%,-2.5%
O=P(Oc1ccccc1)(Oc1ccccc1)N(CCCl)CCCl,0.2%,9.55%,-8.35%,-11.9%,-19.2%,-37.6%
CCC1(Sc2ncnc3c2ncn3C2OC(CO)C(O)C2O)C(=O)NC(=O)NC1=O (configuration not stated),4.5%,2.7%,-7.95%,16.9%,-6.05%,-7.2%
CN1CCN(Cc2ccccc2)CC1CC#N (configuration not stated),-17.3%,-34.8%,-24.1%,-0.2%,2.65%,-30.9%
CC(C)(C)C[C](C)(c1ccccc1)[Sn]([CH3])([CH3])[CH3] (configuration not stated),-14.2%,4.9%,8.4%,6.9%,1.2%,7%
CCCC(Br)C(=O)OCC (configuration not stated),13.6%,4.35%,-8.1%,0.15%,0.25%,9.1%
N.N.N.N.N.O=C([O-])CCl.[Co+3].[O-][Cl+3]([O-])([O-])[O-],-21.4%,-7.45%,-33.5%,-0.1%,-16.6%,-31.4%

SMILES,growth inhibition [1],growth inhibition [2],growth inhibition [3],growth inhibition [4],growth inhibition [5],growth inhibition [6]
N#CC(C#N)=Cc1ccccc1F,15.5%,7.1%,12.2%,15.2%,10.6%,12.7%
CCc1ccccc1C(C(=O)NC1CN2CCC1CC2)c1ccsc1 (configuration not stated),-10%,-28.8%,-43.3%,-21.2%,8.05%,-23.1%
O=S(=O)(c1ccccc1)N1CN2CCN(C2)C1,17.6%,7.2%,31.6%,2.65%,5.5%,10.4%
C=CC(N)=O (tested in a mixture with another compound),1.15%,-7.1%,8.2%,0.4%,15.8%,2.2%
CC(C)CCC[C@@H](C)[C@H]1CC[C@H]2[C@@H]3CC=C4C[C@@H](OC(=O)Cl)CC[C@]4(C)[C@H]3CC[C@]12C,-24.1%,-24.9%,-14.7%,1.7%,-2.7%,-13.4%
[CH3][Sn]([CH3])([n]1cnc2ccccc21)[n]1cnc2ccccc21,0.85%,9.9%,12.2%,-4.85%,0.1%,-3.45%
O=P1(N(CCCl)CCCl)Oc2c(Cl)cc(Cl)c(Cl)c2Cc2c(Cl)c(Cl)cc(Cl)c2O1,-15.1%,-31.7%,2.85%,0.25%,-14.2%,-10.7%
CC(NC1=NCCO1)c1cccs1 (configuration not stated),12.2%,-2.15%,-20.1%,25.9%,15.7%,-12.9%
CC1(C)[C@@H]2CC[C@]1(C)[C@H](OC(=O)C(Cl)(Cl)Cl)C2,-16.6%,-5.35%,-9.65%,-19.3%,26.8%,9.75%
CNC(=O)O/N=C/c1cccc(/C=N/OC(=O)NC)c1,-0.1%,14.3%,3.35%,49.5%,28.8%,11.2%
O=[As](O)(O)c1ccc(F)cc1,3.45%,9.8%,-4.35%,14.6%,9.3%,2.95%
Cc1cccc(N=Nc2ccc(N(C)C)cc2)c1,-8.45%,-36.6%,2.4%,-29.6%,-8.6%,-13.3%
Cc1cccc(C=NCCOCCOCCN=Cc2cccc(C)c2O)c1O.[Ni],-8.3%,2.65%,-13.6%,1.25%,-19.6%,-14.2%
CCCCOCN(COCCCC)C(C)Cc1ccccc1 (configuration not stated),11.7%,-3.3%,-12.5%,11.1%,-2.25%,-21.8%
C[CH2][Pb]([CH2]C)([CH2]C)[n]1ccnc1,-22.6%,-6.8%,-11.9%,-29.3%,-1.4%,-9%
NNC(=S)NN,4.95%,4.3%,1.7%,-15.4%,-2.6%,35.6%
CCN(CC)C1=C(N(CC)CC)C(N(CC)CC)=C(N(CC)CC)C1=O.[C-]#[O+].[C-]#[O+].[C-]#[O+].[Fe],-45.6%,-13.2%,-22.1%,-2.65%,-16.6%,-33.8%
CC1(C)N=C(N)N=C(N)N1c1ccc(CCCCc2ccc(S(=O)(=O)F)c(Cl)c2)c(Cl)c1,99.2% (active),99.5% (active),99.4% (active),99.2% (active),99.3% (active),99.3% (active)
